From PubChem
hgDAF-12 ag – agonists of H. glycines DAF-12 nuclear receptor; activation, % at 6.8 µM; 370,000 compounds, 1.8% hits; AID 687014; HEK293 GAL4-hgDAF12 UAS-luciferase reporter, agonist luminescence; normalized to butyrate control;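 active means activation above a cutoff set at the mean of all screened compounds plus 3 SD, cut at about 10% in these data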;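 further: 0% = DMSO wells and 100% = sodium butyrate wells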
ssDAF-12 act – activators of S. stercoralis DAF-12 nuclear receptor; HEK293 ssDAF-12/GRIP1 lit1-tk-luc reporter, luminescence; % of 3 µM dafachronic acid response; activation, % at 6.8 µM; 370,000 compounds, 1% hits; AID 652126;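 active means activation above the mean over all tested compounds plus 3 SD, cut at about 0.9% in these data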;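 further: 0% = DMSO-only wells and 100% = 3 µM delta7-dafachronic acid wells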
hcDAF-12 act – activates DAF-12 receptor from parasite H. contortus | HEK293 hcDAF-12 lit1-tk-luc reporter, luminescence; 0% DMSO, 100% Δ7-dafachronic acid | activation, % at 6.8 µM | 370,000 compounds, 1.4% hits | AID 652067;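 active means activation above the mean of all tested compounds plus 3 SD, cut at about 5.5% in these data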;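 further: 100% = response to 3 µM Δ7-dafachronic acid high control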
DAX1 inh-1 – NR0B1 (DAX1) inhibition; P51843; 340,000 compounds, 0.99% hits; inhibition, % at 6.75 µM; HEK293 Gal4-DAX1 luciferase reporter, luminescence;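 active means inhibition above the mean over all tested compounds plus 3 SD, cut at about 4.2% in these data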;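 further: 0% = DAX1-transfected cells with DMSO and 100% = empty-vector control cells with DMSO; inhibition shows as a rise in luminescence from relieved DAX1 repression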
AHR activator – activates the human aryl hydrocarbon receptor | P35869 | AHR-responsive luciferase reporter cells, luminescence | activation, % at 5 µM | 320,000 compounds, 2.5% hits; in the data active means activation above about 47%;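 further: 0% = vehicle wells and 100% = reference agonist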
Target sequence (P35869 whole entry, looked up): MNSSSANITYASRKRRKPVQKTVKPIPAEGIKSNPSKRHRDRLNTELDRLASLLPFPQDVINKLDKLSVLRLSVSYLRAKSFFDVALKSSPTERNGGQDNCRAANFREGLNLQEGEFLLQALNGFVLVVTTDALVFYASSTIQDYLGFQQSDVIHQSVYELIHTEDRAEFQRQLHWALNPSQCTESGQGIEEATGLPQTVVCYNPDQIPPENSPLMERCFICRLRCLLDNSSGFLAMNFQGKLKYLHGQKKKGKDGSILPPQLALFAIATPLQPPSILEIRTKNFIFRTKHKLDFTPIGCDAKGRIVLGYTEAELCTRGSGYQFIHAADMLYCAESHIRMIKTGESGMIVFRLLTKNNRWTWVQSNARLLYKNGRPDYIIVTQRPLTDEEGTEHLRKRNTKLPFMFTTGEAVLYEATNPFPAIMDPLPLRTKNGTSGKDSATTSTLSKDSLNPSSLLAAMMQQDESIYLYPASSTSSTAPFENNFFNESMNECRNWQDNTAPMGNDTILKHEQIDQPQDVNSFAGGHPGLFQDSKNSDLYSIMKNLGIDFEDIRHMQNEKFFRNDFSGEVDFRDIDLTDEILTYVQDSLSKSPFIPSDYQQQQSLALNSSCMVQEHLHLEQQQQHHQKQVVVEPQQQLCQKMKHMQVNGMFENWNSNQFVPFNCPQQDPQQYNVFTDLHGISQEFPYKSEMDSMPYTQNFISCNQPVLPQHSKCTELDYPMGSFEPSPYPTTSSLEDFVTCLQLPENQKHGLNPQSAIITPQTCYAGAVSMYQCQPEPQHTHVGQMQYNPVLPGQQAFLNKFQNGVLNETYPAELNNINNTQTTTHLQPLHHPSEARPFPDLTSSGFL
DAX1 inh-2 – blocks DAX1 repression of SF-1 activated StAR promoter | HEK293T StAR-luciferase reporter, SF-1/DAX-1 repression relief | inhibition, % at 6.8 µM | 370,000 compounds, 1.1% hits | AID 652010;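 active means inhibition above the mean over all tested compounds plus 3 SD, cut at about 3.6% in these data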;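 further: 0% = DAX-1 cells with DMSO and 100% = cells lacking DAX-1 with DMSO; higher inhibition means more luminescence from relief of DAX-1 repression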
Active calls of the source: *; · = no result shown. Compounds with a hit are over-represented: about 5.7% of the library has one in this group of screens.

SMILES	hgDAF-12 ag	ssDAF-12 act	hcDAF-12 act	DAX1 inh-1	AHR activator	DAX1 inh-2
Cn1nc(-c2ccc(Cl)cc2)c2cc(C(=O)NCCCN3CCOCC3)sc21	·	·	·	3	55*	·
CC(C)(C)n1[nH]c2c3c(ccc2c1=O)C(=O)c1ccccc1C3=O	-6	-2	-3	1	50*	-1
Cc1cc(C)c(NC(=O)c2ccc3nccnc3c2)c(C)c1	-1	-1	-1	-1	·	-1
N#Cc1ccccc1NC(=O)CSc1nnc(-c2ccccc2)n1-c1ccccc1	0	0	3	0	65*	-1
C#CCSc1ncc(-c2ccccc2)cn1	13*	1.9*	4	1	1	1
O=C(Cc1ccccc1Cl)Nc1nc2ccccc2[nH]1	2	0	6.0*	0	23	0
CCCNC(=O)OC1CC2CC1[C@H]1CCCCN1C2=O (some centres not stated)	2	-1	0	·	·	0
Cc1cc(C(=O)COC(=O)c2ccco2)c(C)n1Cc1ccco1	-8	-3	-3	2	-5	-1
Cc1cc(C)c2c(N)c(C(=O)Nc3cccc(C)c3C)sc2n1	5	-1	-1	-1	68*	0
Cc1ccc(S(=O)(=O)n2c(C)nc3ccccc32)cc1	-1	-1	-2	1	1	0
Cc1cc(C)cc(N(C(C)C(=O)NC2CCCC2)S(C)(=O)=O)c1 (configuration not stated)	1	-2	-2	2	0	0
N/C(=N\c1nc2ccccc2o1)NC(=O)c1cccc(Cl)c1	2	-2	-1	·	31	0
CC(=O)c1ccc(NC(=O)CSc2nccn2C)cc1	5	-1	0	1	0	0
Cc1ccc(-c2cc(N)n(-c3ccccc3)n2)cc1	11*	0	3	1	4	2
Fc1ccccc1Nc1nc(NCc2ccco2)nc(N2CCOCC2)n1	-2	-1	0	-1	54*	0
CCOC(=O)/C(C#N)=C/C=C1/C=CC=CN1C	4	-1	-1	5.7*	-3	0
O=C(O)c1ccc(N/N=C/c2c[nH]c3ccccc23)cc1	0	0	5.8*	-5	-4	0
CN(CCC(=O)Nc1ccc2c(c1)OCO2)Cc1ccccc1	-2	-1	1	1	9	0
O=C(Cn1c(O)c(/C=C2\C=Nc3ccccc32)sc1=O)Nc1ccc2c(c1)OCO2	3	-1	2	0	6	0
O=C(O)c1cccc(-c2noc(-c3cccc(Cl)c3)n2)c1	13*	0	4	-2	-5	2
CCOC(=O)C1=C(CSc2nc(-c3ccccc3)ccc2C#N)OC(N)=C(C#N)C1c1ccccc1 (configuration not stated)	2	0	2	3	29	1
Cc1noc(/C=C/Nc2ccc(F)cc2F)c1[N+](=O)[O-]	12*	1	2	4	64*	3
CC1(c2ccccc2Cl)NC(=O)N(CC(=O)Nc2cccnc2Cl)C1=O (configuration not stated)	0	-1	-1	-1	1	2
c1ccc(-c2cc3ccccc3[nH]2)cc1	4	0	2	0	50*	-1
O=c1nc(/C=C/c2ccc(O)c(O)c2)oc2ccccc12	·	·	·	4.8*	·	·
SMILES	hgDAF-12 ag	ssDAF-12 act	hcDAF-12 act	DAX1 inh-1	AHR activator	DAX1 inh-2
NC(=O)c1c(NC(=O)Cn2nc(C(=O)O)c3ccccc3c2=O)sc2c1CCC2	6	-2	0	0	3	0
O=C(N/N=C/c1cccnc1)c1cccc(F)c1	2	-1	2	4.9*	12	1
CCn1c(=O)c(C(=O)Nc2ccccc2F)c(O)c2ccccc21	5	0	6.2*	1	22	1
COc1cccc(NC(=O)c2ncc(Cl)c(Cl)c2Cl)c1	11*	-2	3	0	35	0
C=CCc1cc(Cl)ccc1OCCOCCNCCOC	-2	-1	-2	0	2	0
O=C(CN1CCOCC1)n1c2ccccc2c2ccccc21	4	-1	2	0	18	0
CCOC(=O)c1[nH]c2cc3c(cc2c1NC(=O)CN1CC(C)CC(C)C1)OCO3 (configuration not stated)	0	0	2	0	56*	1
COC(=O)C(NS(=O)(=O)c1ccccc1Cl)c1ccccc1 (configuration not stated)	-2	-1	-1	1	2	0
COc1ccc([C@@H]2CC(=O)c3c(O)cc(O[C@@H]4OC(CO[C@@H]5OC(C)[C@H](O)[C@H](O)C5O)[C@@H](O)[C@@H](O)C4O)cc3O2)cc1O (some centres not stated)	-3	-1	0	0	-1	0
O=C1Nc2ccc(Br)cc2C1Cc1ccccc1F (configuration not stated)	0	-1	0	-1	57*	0
CCCC12CN3CCN(CC(C3)/C1=N\NC(=O)c1ccccc1N)C2	6	0	2	2	33	2
CC[C@@H](C)[C@@H]1CN([C@@H](CN2CCC[C@H]2CN2C(N)=NC[C@H]2CC(C)C)C(C)C)C(=N)N1CCCC1CCCC1	2	-1	0	-2	-2	0
Cc1sc(NC(=O)c2ccco2)c(CN2CCN(Cc3ccccc3)CC2)c1C	3	-1	-1	-2	1	0
O=C(Nc1ccccc1N1CCOCC1)C1CCN(S(=O)(=O)c2cccc(C(F)(F)F)c2)CC1	-1	-1	-1	-1	-4	-1
Nc1c(C(=O)N/N=C/c2cccnc2)oc2nc(-c3ccccc3)cc(-c3ccco3)c12	3	0	3	·	37	0
Cc1cnc(C=O)c2cccc([N+](=O)[O-])c12	0	0	5.9*	0	·	-1
COc1ccc(N=Cc2nc(-c3ccccc3)oc2OC(=O)c2ccccc2)cc1	12*	1	5	1	24	3.7*
CCOC(=O)c1[nH]c2ccc(OCC)cc2c1NC(=O)CN1CCCC(C)C1 (configuration not stated)	0	-2	-3	-1	39	-1
Cc1ccc(CNC(=O)c2cncc(Br)c2)cc1	-1	-1	-1	4	13	0
Cc1csc(NC(=O)c2cc(-c3ccncc3)nc3ccccc23)n1	0	0	0	-1	28	-1
CC1=CC(=O)C(C(C)C)=C/C1=N/OC(=O)c1cccc([N+](=O)[O-])c1	-4	0	3	2	15	0
CCCCOc1ccc(C2=CSC3=NCCN23)cc1[N+](=O)[O-]	1	-1	-1	0	7	-1
COc1ccccc1-c1nc2c3ccccc3nc(=S)n2[nH]1	1	-1	5	-1	68*	0
CC(C)CC1C(=O)N(Cc2cn(CCC3OCCO3)nn2)CCS(=O)(=O)N1Cc1ccc(-c2ccccc2)cc1 (configuration not stated)	-2	-1	-2	-1	·	-1
